F508del corr: CFTR F508del correction in bronchial cells; CFBE cells, YFP halide quenching; stimulated with forskolin plus potentiator P3; % fluorescence drop versus neutral controls; activity (quench increase), % at 7.58 µM; hit rate 0.36% among 350,000;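 active = mean added fluorescence quench of at least 8% versus neutral control, with both replicates also reaching 8%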;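 note: cells transiently co-express mutant CFTR-F508del with the halide-sensitive YFP; corrector assay measuring rescue of mutant channel to the surface after 24 h compound exposure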
LGR2 antag: Drosophila LGR2 receptor signaling inhibition; hit rate 0.35% among 380,000; HEK293 LGR2, CRE-luciferase, bursicon-stimulated, 4 h; inhibition, % at 9.99 µM; AID 720647;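 active = drop in luminescence signal, shown as inhibition above about 50% in the replicate tests, limit read from the data, passing the limit was not always enough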;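 note: agonist challenge used bursicon conditioned medium at about half maximal strength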
EWS-Fli inh: inhibitors of EWS/Fli oncoprotein transcriptional activity. A673 NR0B1-luciferase reporter, viability-normalised. inhibition, % at 12.6 µM. hit rate 0.67% among 350,000;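 active = mean inhibition of at least 50% after viability correction, with every replicate also passing that limit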;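 note: firefly luciferase signal divided by Alamar Blue viability fluorescence both relative to DMSO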
PAX8 inh HTS: lowers PAX8-driven luciferase in RMG-I cells | hit rate 1.2% among 360,000 | RMG-I TPO-luciferase reporter, SteadyGlo, 24 h | inhibition, % at 12.6 µM;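 active = mean replicate inhibition at least 60% with every replicate also reaching 60%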;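 note: luciferase light reporting Pax8 driven TPO promoter activity; plate controls were median of neutral control wells for no effect and mitoxantrone controls for full effect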
* = called active by the depositor; ? = inconclusive; · = not tested or not shown; ! = a repeat was not active. Only some compounds are listed: those with a hit (about 1.8% of all), similar ones and a draw of the others.

SMILES	F508del corr	LGR2 antag	EWS-Fli inh	PAX8 inh HTS
Cc1c(C(=O)OCC(C)C)[nH]c2c1C(=O)CC(c1ccco1)C2 (configuration not stated)	-3	-26	53*	68*
CCCNC(=O)N1CCN(S(=O)(=O)c2ccc3c(c2)OCCO3)CC1	-3	8	0	4
C/C(=N\NC(=O)c1cccc2ccccc12)c1cccs1	1	-23	-62	-66
CC(C)NC(=O)N(C)C[C@@H]1Oc2ccc(NC(=O)Nc3ccc(C(F)(F)F)cc3)cc2CC(=O)N([C@@H](C)CO)C[C@H]1C	-3	-1	4	3
CN(C)c1ccc(C=c2c3cc(O)ccc3n3c2cc(-c2ccccc2)[n+]3C)cc1	3	-2	-2	73*
c1ccc(C2=NCCCO2)cc1	0	12	-2	-16
CC(=O)N(Cc1c(C)nn(-c2ccccc2)c1Cl)c1ccc(Cl)cc1	·	·	·	-6
C[C@@H]1CN([C@H](C)CO)C(=O)c2cc(NS(=O)(=O)c3ccc(F)cc3)ccc2O[C@@H](C)CCCCO[C@H]1CN(C)Cc1ccc(C(F)(F)F)cc1	2	15	65*	114*
COc1cccc(-c2ccc3c(c2)[C@H]2[C@H](CCN2C(=O)CC2CC2)[C@H](CO)N3C)c1	-2	-22	-6	-12
O=c1c2sccc2nc(SCc2ccc([N+](=O)[O-])cc2)n1Cc1ccccn1	-1	-7	-4	69*
COc1ccccc1S(=O)(=O)N1CC[C@@H]2[C@@H](CO)Nc3ccc(-c4ccc(F)cc4)cc3[C@@H]21	4	9	44	71*
COCOc1cccc(CN2CCC(C)(Oc3cccc(C#N)c3)C2)c1 (configuration not stated)	8.7*	-1	-1	15
COCCn1cnc2c1c(=O)n(Cc1c(F)cccc1Cl)c(=O)n2Cc1ccccc1	-3	6	1	2
COc1cc(/C=N\NC(=O)c2ccc(-c3ccccc3)cc2)cc(OC)c1O	-5	-8	-11	75*
O=C(/C=C/c1cccs1)NC(=S)NNC(=O)c1ccccc1O	-2	14	52*	89*
COC(=O)CN1C(=S)N(c2ccc(Cl)cc2)C(=O)C1CC(=O)Nc1ccccc1 (configuration not stated)	-1	0	4	14
CC12CCC(C(=O)OC3CCCCC3)(OC1=O)C2(C)C (configuration not stated)	0	7	1	0
CC(C)C[C@@H](CN1CCCC1CN1C(=S)NC[C@@H]1Cc1ccc(O)cc1)N1C[C@H](Cc2ccc(O)cc2)N(CCc2ccccc2)C1=S (some centres not stated)	1	6	7	71*
C[C@@H]1CCCCO[C@H](CN(C)CC2CCCCC2)[C@H](C)CN([C@H](C)CO)C(=O)c2cc(NS(=O)(=O)c3ccccc3)ccc2O1	6	?	-9	92*
C[C@H]1CCCCO[C@H](CN(C)Cc2ccccc2)[C@@H](C)CN([C@@H](C)CO)C(=O)c2cc(NC(=O)Nc3ccc(C(F)(F)F)cc3)ccc2O1	3	-2	41	120*
OCCC1CN(Cc2cnc(N3CCCC3)s2)CCN1C1CCCC1 (configuration not stated)	-1	9	0	5
O=C1CN=C(Nc2cccc(C(F)(F)F)c2)N1C1CCCC1	·	-3	·	·
c1ccc2c(c1)N1CCCN=C1N2CCN1CCCCC1	8.9*	5	3	2
CS(=O)(=O)N1CCN(c2ccc(NC(=O)c3ccc([N+](=O)[O-])o3)cc2)CC1	-4	10	43	71*
C[C@@H]1CCCCO[C@H](CN(C)S(=O)(=O)c2ccc(F)cc2)[C@H](C)CN([C@@H](C)CO)C(=O)c2cc(NC(=O)Nc3ccc(F)cc3)ccc2O1	-3	11	-4	43
SMILES	F508del corr	LGR2 antag	EWS-Fli inh	PAX8 inh HTS
CN1C(=O)c2cc(NC(=O)Cc3cccs3)ccc2OC[C@@H]2O[C@@H](CC(=O)NCc3ccc(-c4ccccc4)cc3)CC[C@H]21	1	·	71*	66*
CCOC(=O)c1csc(NC(=O)c2cc3ccccc3o2)n1	-1	-54	59*	-45
CCOC(=O)[C@]12CCCC=C1N(CCC1=CCCCC1)C(=O)[C@H](CC(=O)N1CCC(c3ccccc3)CC1)C2	1	2	1	3
COCCN(C(=O)COC(=O)/C=C/c1ccc2ccccc2n1)c1c(N)n(Cc2ccccc2)c(=O)[nH]c1=O	-3	9	·	64*
C[C@@H]1CN([C@@H](C)CO)C(=O)Cc2cc(NC(=O)Nc3ccc(C(F)(F)F)cc3)ccc2O[C@H]1CN(C)C(=O)Nc1ccccc1	9.3*	-7	-5	5
CCCNC(=O)COC(=O)/C=C/c1ccco1	-3	3	-1	88*
CCOC(=O)c1ccc(NC(=O)C(CC)CC)cc1	·	·	·	-41
CCOC(=O)/C(=C/C=C1\Sc2cc(C)c(C)cc2N1CC)C(C)=O	39*	21	3	17
COc1cccc(C(=O)Nc2sc3c(c2C(=O)O)CCCC3)c1	-2	-48	-207	-12
CCN1CCN(Cc2c(O)ccc3c2O/C(=C\C=C\c2ccccc2)C3=O)CC1	·	6	9	50
O=C(NCc1nnnn1-c1ccc(F)cc1)c1ccc([N+](=O)[O-])o1	-7	-3	8	70*
Cc1ccc(S(=O)(=O)Nc2ccc3c(c2)C(=O)N([C@H](C)CO)C[C@@H](C)[C@H](CN(C)Cc2ccc(C(F)(F)F)cc2)OCCCC[C@@H](C)O3)cc1	3	19	13	102*
OCC1OC(n2cnc3c(NCc4ccccc4O)ncnc32)C(O)C1O (configuration not stated)	-1	18	-3	109*
CCCCNc1c(-c2ccc(OC)c(SC3CCCCC3)c2)nc2ccc(C)cn12	1	52*!	27	38
COc1ccc(N2CCN(C(=O)CN(C)S(=O)(=O)c3cccs3)CC2)cc1	-1	-9	3	13
COc1ccc(-c2cnc3c(NC=O)cc(-c4cccc(NS(C)(=O)=O)c4)cn23)cc1OC	2	-3	48	112*
CCCn1nc(C(=O)NCCN2CCOCC2)c2ccccc2c1=O	·	·	·	-11
CCOC(=O)C1=C(C)N(CCCCCC(=O)O)C(=O)NC1c1ccccc1OC(=O)c1cccs1 (configuration not stated)	2	1	-8	-10

Compound activity deposited in PubChem by Broad Institute.
